PubChem BioAssay (NCATS)
Values joined by “and” are separate entries in the source; they are usually repeats but may differ in a detail not shown here. Equal entries are not always repeated. Results filed as inconclusive are left out. Active and inactive are the calls of the source. Unless noted, the call rests on the fitted dose curve; in most records, active means well fitted curve in the direction sought with a large enough effect; inconclusive means small, poorly fitted or top-dose-only effect, or another doubt; inactive means no such curve, though single readings can be large; an effect the other way counts as inactive or inconclusive.

How the values were obtained:
[1] = target: Glucocorticoid receptor (Homo sapiens) (UniProt P04150); assay: GR-GFP Redistribution (AID 450;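 active means compounds whose dose series gives a full or clear partial fitted curve of increased nuclear translocation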; further: potency means the concentration at half of the fitted maximal effect); settings: U2OS GR-GFP nuclear translocation, laser cytometry, 2 h
[2] = target: Glucocorticoid receptor (Homo sapiens) (UniProt P04150); assay: GR-EFC Redistribution (AID 451; calls by dose curve; further: potency means the concentration at half of the fitted maximal effect); settings: CHO-K1 GR-EFC translocation, beta-gal luminescence, 2 h
Method in brief: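 CHO-K1 cells stably expressing nuclear-localized β-gal enzyme acceptor and GR fused C-terminally to the enzyme donor fragment; ligand-driven nuclear translocation restores β-gal by complementation. Compounds titrated up to 46 uM final, 2 h at 37 °C; luminescence read.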

[3] = qHTS Assay for Lipid Storage Modulators (AID 1519; calls by dose curve); settings: Drosophila S3 cells, BODIPY lipid droplet/cell ratio, laser cytometry, cells loaded with oleic acid
Method in brief: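 Cells seeded at 5,000 per well were treated with compounds over a concentration series and loaded with oleic acid (400 uM, as added). Lipid droplet fluorescence (488 nm excitation, 500-530 nm channel) was read by laser-scanning cytometry and normalized to 20 uM Triacsin C.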

[4] = target: Ubiquitin carboxyl-terminal hydrolase 1 (Homo sapiens) (UniProt O94782); assay: Inhibitors of USP1/UAF1: Pilot qHTS (AID 504865);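 further: rhodamine fluorescence freed from ubiquitin-rhodamine substrate followed over time; top concentration of the series differs between compounds; on the % scale 0 is the no-effect control and ±100 the full control effect; nearly all actives have a fitted effect of over 35% in size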
Method in brief: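 1nM USP1/UAF1 + cpd, 15 min RT; start w/ Ub-Rho 150nM final; kinetic FL 480/540 nm, 6 reads q60 s. Buffer 50mM HEPES pH 7.8, 0.5mM EDTA, 1mM TCEP, 0.01% Tween-20, 0.1 mg/ml BSA.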

[5] = target: DNA dC->dU-editing enzyme APOBEC-3G (Homo sapiens) (UniProt Q9HC16); assay: qHTS for inhibitors of Vif-A3G interactions: Validation (AID 588379); further: 0% is about no effect
Method in brief: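 Yellow fluorescence (Ex 488, Em 500-530) of Vif-coexpressing HeLa A3G-eYFP cells, scanned by Acumen cytometer, reports blocked A3G degradation. Cells plated at 700/well overnight at 37 deg C before compound addition, then a further overnight compound incubation at 37 deg C.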

[6] = test system: Zika virus NS2B-NS3 protease; assay: Primary screen GU AMC qHTS for Zika virus inhibitors (AID 1347154);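 further: 0% = no-inhibitor control and -100% = no-enzyme control; nearly all actives have a fitted effect of over 70% in size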
Method in brief: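 Unlinked Zika NS2B hydrophilic domain/NS3 protease domain noncovalent complex (25 nM final) in 10 mM Tris-HCl pH 8.0, 0.01% Tween 20, with AMC peptide substrate. Fluorescence (ex 340, em 450 nm) change over 15 min, room temperature; percent inhibition fitted to 4-parameter Hill equation.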

[7] = Primary qHTS for small molecule stabilizers of the endoplasmic reticulum resident proteome: Secreted ER Calcium Modulated Protein (SERCaMP) assay (AID 1508630); further: on the % scale 0 is the no-effect control and ±100 the full control effect
Method in brief: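 The SH-SY5Y reporter protocol was run at 3 concentrations up to 38.3 uM (primary) or 11 concentrations (follow-up): 16 h compound, 100 nM thapsigargin for 4 h, then extracellular luciferase luminescence.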

[8] = AP1 Signaling Pathway (AID 357; active means well fitted curve in either direction with a large enough effect, not every such curve was filed as active;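 further: ME-180 reporter cells stimulated with EGF at its EC50 level; on the % scale 0 is the no-effect control and ±100 the full control effect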)
Method in brief: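 Read-out was the 460nm/530nm emission ratio (excitation 405nm) after CCF4 loading for 2.5 hours at room temperature. Cells carried an AP-1-driven beta-lactamase reporter, were stimulated with EC50 EGF plus compound for 5 hours, and AC50 values came from titrations.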

[9] = target: Cytochrome P450 1A2 (Homo sapiens) (UniProt P05177); assay: p450-cyp1a2 (AID 410; calls by dose curve;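 further: -100% = full effect of reference inhibitor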)
Method in brief: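 20nM CYP1A2, 100uM Luciferin-ME (=Km), 100mM KPO4; cpd 10 min RT; +NADPH regen, 60 min RT; stop/detect 20 min; luminescence. Normalized to furafylline 57 uM = full inhibition.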

[10] = NFAT Signaling Pathway (AID 444; active means well fitted curve in either direction with a large enough effect, not every such curve was filed as active;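 further: carbachol stimulus at about its EC50 of 1 µM final; on the % scale 0 is the no-effect control and ±100 the full control effect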); settings: Jurkat NFAT-bla M1, carbachol, beta-lactamase ratio, 5 h
Method in brief: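 Jurkat cells carrying an NFAT-driven β-lactamase reporter and co-transfected muscarinic M1 receptor were treated with compound plus carbachol (1 uM final, an EC50 level) for 5 h at 37 °C. CCF4 loading followed for 1 h at RT; 460/530 nm ratio gave %activity.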

[11] = target: Mitogen-activated protein kinase 10 (Mus musculus) (UniProt Q61831); assay: JNK3 AlphaScreen Assay (AID 530; active means well fitted curve in either direction with a large enough effect, not every such curve was filed as active;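 further: kinase came from lysate of stimulated human HepG2 cells; signal reports phosphorylation of biotinylated GST-cJun 1-79 at Ser73 with 10 µM ATP; on the % scale 0 is the no-effect control and ±100 the full control effect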)
Method in brief: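 Biotinylated GST-cJun(1-79) served as substrate for JNK3 in HepG2 lysates stimulated with IL-1beta and TNF-alpha. ATP was 10 uM final, pH 7.6. Ser73 phosphorylation was quantified by AlphaScreen (680 nm excitation).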

[12] = target: 3',5'-cyclic-AMP phosphodiesterase 4B (Homo sapiens) (UniProt Q07343); assay: qHTS Assay for Inhibitors of PDE-IV (AID 607; active means well fitted activation curve with a large enough effect in the main read-out, with a control signal flat, not every such curve was filed as active; further: % of control where 0% means no effect)
Method in brief: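 Live HEK293 cells with a modified cyclic nucleotide-gated (CNG) channel report intracellular cAMP via membrane-potential dye fluorescence (ex 535/em 590 nm). Endogenous PDE-IV was targeted. Compounds were tested at up to 22.9 uM final; RO 20-1724 100 uM served as control.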

[13] = target: Pyruvate kinase (Leishmania mexicana) (UniProt Q27686); assay: qHTS Validation Assay for Inhibitors of Leishmania Mexicana Pyruvate Kinase (AID 945);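 further: 0% = DMSO only neutral control wells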
Method in brief: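 An endpoint luciferase assay: 0.2 nM LmPYK E451W turns over 0.5 mM PEP with 0.1 mM ADP for 1 h at room temperature, pH 7.2, before PKLight addition. Values are normalized to DMSO-only wells.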

[14] = target: Pyruvate kinase PKM (Homo sapiens) (UniProt P14618); assay: qHTS Assay for Activators of Human Muscle Pyruvate Kinase (AID 954; active means well fitted curve in the direction sought with a large enough effect, not every such curve was filed as active;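 further: 0% = uninhibited enzyme and -100% = no enzyme or full thiadiazolimine inhibition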)
Method in brief: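 Screening used highly purified human pyruvate kinase M2 under submaximal activity, with PEP at its Km and ADP below Km. After an hour at room temperature, ATP was read by luciferase luminescence.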

[15] = target: Alpha-galactosidase (Coffea arabica) (UniProt Q42656); assay: Counterscreen for Glucocerebrosidase Inhibitors: qHTS Assay for Coffee Bean alpha-Galactosidase at pH 4.5 (AID 957);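 further: plate controls were enzyme alone for no effect and no enzyme for full effect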
Method in brief: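 Fluorogenic read-out: 4-methylumbelliferone at Ex 365/Em 440 nm after NaOH/glycine stop (pH 10). Enzyme 2 nM, 4-MU-alpha-galactoside 80 uM, citrate buffer pH 4.5, 20 min RT; normalized to no-enzyme and enzyme controls.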

[16] = target: Alpha-galactosidase A (Homo sapiens) (UniProt P06280); assay: Counterscreen for Glucocerebrosidase Inhibitors: qHTS Assay for Human alpha-Galactosidase at pH 4.5 (AID 992); further: 0% is about no effect
Method in brief: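 Each compound is preincubated briefly with 2 nM enzyme before substrate addition (80 uM); plates then sit 20 min at ambient temperature, are quenched with 1M NaOH/1M glycine, and read fluorometrically.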

[17] = target: alpha-glucosidase (Oryza sativa, rice) (UniProt Q653V4); assay: Counterscreen for Glucocerebrosidase Inhibitors: qHTS Assay for Rice alpha-Glucosidase at pH 5.0 (AID 997);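 further: 0% = full activity with enzyme and -100% = basal without enzyme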
Method in brief: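 Endpoint fluorogenic assay at pH 5.0: compounds (0.7 nM to 77 uM) titrated against 4 nM rice enzyme and 400 uM 4-MU-alpha-glucoside for 20 min at room temperature; NaOH/glycine stop, read ex 365/em 440 nm, Hill-fitted AC50.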

[18] = target: Alpha-galactosidase (Coffea arabica) (UniProt Q42656); assay: Counterscreen for Glucocerebrosidase Inhibitors: qHTS Assay for Coffee Bean alpha-Galactosidase at pH 5.9 (AID 998);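 further: plate controls were uninhibited enzyme for no effect and no-enzyme basal signal for full effect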
Method in brief: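 In 50 mM citric acid pH 5.9 with 0.005% Tween-20, coffee bean enzyme hydrolyses 80 uM 4-MU alpha-D-galactopyranoside over 20 min at RT. Activity is normalized to controls; AC50 comes from Hill-modelled concentration-response data.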

[19] = target: Cytochrome P450 2C19 (Homo sapiens) (UniProt P33261); assay: qHTS Assay for Inhibitors and Substrates of Cytochrome P450 2C19 (AID 899); further: on the % scale 0 is the no-effect control and ±100 the full control effect; nearly all actives have a fitted effect of over 60% in size
Method in brief: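 In 50mM KPO4, the reaction held 5nM enzyme and KM-level (10uM) Luciferin-H EGE; it ran 60 min at 37C after NADPH regeneration and a 10 min compound preincubation. Luminescence values were scaled to 57uM ketoconazole as complete inhibition.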

[20] = measured here: cell count channel max response
[21] = measured here: lipid channel max response

Sequence of 3',5'-cyclic-AMP phosphodiesterase 4B (Homo sapiens) (Q07343 whole entry, looked up): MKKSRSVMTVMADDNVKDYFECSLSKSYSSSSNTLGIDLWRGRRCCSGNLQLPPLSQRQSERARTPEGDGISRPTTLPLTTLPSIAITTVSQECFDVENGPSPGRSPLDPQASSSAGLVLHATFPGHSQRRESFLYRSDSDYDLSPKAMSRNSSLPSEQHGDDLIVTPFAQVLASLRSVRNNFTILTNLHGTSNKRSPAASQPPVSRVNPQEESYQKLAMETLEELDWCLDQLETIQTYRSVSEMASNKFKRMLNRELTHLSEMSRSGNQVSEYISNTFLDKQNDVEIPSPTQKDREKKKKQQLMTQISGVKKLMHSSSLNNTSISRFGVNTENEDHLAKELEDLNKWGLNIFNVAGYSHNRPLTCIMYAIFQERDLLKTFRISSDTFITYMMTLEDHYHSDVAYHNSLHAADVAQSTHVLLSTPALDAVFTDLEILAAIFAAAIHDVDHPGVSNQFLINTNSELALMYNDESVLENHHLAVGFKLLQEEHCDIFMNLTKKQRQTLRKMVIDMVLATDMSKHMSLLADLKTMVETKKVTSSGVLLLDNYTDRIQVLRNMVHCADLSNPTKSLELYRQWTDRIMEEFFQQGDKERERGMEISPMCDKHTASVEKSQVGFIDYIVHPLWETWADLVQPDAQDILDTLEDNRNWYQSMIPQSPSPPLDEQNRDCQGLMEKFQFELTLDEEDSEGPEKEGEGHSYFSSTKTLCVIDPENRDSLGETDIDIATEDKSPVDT
Sequence of Cytochrome P450 1A2 (Homo sapiens) (P05177 whole entry, looked up): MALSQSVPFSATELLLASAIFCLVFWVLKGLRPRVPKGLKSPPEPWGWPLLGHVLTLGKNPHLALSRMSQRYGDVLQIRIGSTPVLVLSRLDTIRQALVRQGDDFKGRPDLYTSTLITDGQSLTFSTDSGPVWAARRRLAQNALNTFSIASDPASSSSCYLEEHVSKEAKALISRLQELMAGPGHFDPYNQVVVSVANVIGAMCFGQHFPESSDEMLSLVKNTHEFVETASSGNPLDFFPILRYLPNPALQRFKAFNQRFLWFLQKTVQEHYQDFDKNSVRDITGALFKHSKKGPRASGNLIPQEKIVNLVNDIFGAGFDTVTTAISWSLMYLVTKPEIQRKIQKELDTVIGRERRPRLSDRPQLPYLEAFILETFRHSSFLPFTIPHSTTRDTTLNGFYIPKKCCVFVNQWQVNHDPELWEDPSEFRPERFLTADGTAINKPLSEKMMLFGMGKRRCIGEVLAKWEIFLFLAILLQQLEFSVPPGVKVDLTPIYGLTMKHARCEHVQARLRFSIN
Sequence of Alpha-galactosidase (Coffea arabica) (Q42656 whole entry, looked up): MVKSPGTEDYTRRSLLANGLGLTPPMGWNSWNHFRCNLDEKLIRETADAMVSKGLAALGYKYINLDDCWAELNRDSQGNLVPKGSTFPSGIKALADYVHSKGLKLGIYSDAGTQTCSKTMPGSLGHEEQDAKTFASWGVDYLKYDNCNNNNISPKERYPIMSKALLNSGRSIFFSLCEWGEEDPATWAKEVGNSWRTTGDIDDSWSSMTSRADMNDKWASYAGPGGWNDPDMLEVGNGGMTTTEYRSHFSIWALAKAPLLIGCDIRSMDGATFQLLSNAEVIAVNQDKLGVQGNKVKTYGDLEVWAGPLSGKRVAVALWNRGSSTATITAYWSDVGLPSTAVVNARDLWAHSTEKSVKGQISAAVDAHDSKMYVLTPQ
Sequence of Ubiquitin carboxyl-terminal hydrolase 1 (Homo sapiens) (O94782 whole entry, looked up): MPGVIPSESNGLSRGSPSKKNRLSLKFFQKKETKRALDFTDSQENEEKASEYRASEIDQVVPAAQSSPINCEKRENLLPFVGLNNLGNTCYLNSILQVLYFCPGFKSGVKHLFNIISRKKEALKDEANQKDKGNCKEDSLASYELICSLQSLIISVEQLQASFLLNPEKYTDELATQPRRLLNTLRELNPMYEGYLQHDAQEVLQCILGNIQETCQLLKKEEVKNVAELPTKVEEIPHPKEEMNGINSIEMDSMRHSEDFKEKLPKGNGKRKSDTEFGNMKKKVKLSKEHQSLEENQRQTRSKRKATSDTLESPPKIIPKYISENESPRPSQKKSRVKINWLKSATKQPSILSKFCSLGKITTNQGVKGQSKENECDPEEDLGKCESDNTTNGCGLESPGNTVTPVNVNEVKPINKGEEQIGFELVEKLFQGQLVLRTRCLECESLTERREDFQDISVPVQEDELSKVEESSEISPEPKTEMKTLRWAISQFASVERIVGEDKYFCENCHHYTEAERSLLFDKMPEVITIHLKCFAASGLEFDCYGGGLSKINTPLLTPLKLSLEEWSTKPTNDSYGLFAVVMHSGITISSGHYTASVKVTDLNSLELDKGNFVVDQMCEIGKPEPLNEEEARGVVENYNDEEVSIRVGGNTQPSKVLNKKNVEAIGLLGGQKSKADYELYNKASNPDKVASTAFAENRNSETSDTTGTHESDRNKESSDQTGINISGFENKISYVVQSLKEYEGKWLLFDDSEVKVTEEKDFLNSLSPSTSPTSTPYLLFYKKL
Sequence of Glucocorticoid receptor (Homo sapiens) (P04150 whole entry, looked up, the tested form may be a part): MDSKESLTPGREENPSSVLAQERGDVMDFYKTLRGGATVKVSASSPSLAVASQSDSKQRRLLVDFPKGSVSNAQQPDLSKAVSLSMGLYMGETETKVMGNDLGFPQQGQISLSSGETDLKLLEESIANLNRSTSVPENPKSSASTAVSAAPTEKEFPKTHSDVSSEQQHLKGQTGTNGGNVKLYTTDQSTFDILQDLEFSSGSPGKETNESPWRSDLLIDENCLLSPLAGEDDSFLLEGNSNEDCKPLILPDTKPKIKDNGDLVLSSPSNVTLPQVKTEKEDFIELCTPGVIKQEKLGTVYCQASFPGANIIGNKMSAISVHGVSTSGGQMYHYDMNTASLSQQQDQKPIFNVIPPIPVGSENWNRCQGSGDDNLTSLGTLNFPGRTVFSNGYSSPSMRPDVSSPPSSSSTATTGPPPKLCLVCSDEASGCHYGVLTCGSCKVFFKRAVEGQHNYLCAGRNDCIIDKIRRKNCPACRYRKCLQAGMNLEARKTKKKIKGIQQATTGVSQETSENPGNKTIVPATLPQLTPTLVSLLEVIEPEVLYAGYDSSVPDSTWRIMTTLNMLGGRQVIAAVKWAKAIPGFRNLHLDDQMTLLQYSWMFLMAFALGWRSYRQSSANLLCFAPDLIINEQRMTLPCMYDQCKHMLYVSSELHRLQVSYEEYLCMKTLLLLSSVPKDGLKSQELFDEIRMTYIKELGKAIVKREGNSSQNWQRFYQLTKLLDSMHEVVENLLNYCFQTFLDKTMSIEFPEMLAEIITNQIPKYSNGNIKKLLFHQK
Sequence of DNA dC->dU-editing enzyme APOBEC-3G (Homo sapiens) (Q9HC16 whole entry, looked up): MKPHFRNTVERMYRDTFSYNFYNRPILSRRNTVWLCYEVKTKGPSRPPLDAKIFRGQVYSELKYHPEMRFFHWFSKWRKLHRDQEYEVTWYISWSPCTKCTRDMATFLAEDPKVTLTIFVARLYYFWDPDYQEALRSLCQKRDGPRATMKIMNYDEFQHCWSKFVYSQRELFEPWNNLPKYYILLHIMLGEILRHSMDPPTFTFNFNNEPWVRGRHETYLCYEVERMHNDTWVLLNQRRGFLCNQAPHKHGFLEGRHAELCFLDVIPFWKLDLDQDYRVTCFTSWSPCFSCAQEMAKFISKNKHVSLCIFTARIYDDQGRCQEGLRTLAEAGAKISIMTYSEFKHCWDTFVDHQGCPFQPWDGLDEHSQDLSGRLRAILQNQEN
Sequence of Pyruvate kinase PKM (Homo sapiens) (P14618 whole entry, looked up): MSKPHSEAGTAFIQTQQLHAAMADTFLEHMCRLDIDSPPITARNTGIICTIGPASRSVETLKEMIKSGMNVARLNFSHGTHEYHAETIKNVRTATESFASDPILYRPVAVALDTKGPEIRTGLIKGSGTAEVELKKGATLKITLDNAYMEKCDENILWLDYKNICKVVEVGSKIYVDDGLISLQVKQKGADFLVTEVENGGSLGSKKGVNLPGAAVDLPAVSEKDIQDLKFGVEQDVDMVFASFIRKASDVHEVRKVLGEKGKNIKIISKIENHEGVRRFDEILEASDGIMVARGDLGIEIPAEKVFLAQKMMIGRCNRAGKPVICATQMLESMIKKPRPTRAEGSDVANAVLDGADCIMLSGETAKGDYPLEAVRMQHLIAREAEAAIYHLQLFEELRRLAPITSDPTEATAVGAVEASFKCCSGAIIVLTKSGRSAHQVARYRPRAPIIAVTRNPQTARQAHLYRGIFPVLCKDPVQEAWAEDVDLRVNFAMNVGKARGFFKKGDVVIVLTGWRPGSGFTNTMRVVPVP
Sequence of Alpha-galactosidase A (Homo sapiens) (P06280 whole entry, looked up): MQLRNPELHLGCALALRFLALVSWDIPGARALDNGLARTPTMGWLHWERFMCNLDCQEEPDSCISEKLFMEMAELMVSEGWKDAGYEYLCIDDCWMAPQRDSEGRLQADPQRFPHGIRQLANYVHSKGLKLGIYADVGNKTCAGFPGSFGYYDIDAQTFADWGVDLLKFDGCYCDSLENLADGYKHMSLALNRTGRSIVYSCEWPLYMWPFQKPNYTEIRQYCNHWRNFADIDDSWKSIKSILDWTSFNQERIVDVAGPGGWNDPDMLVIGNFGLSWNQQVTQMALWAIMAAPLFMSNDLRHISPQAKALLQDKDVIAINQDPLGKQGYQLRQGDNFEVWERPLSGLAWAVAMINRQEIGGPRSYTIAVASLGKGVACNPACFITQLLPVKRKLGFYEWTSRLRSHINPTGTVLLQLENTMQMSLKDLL
Sequence of Cytochrome P450 2C19 (Homo sapiens) (P33261 whole entry, looked up): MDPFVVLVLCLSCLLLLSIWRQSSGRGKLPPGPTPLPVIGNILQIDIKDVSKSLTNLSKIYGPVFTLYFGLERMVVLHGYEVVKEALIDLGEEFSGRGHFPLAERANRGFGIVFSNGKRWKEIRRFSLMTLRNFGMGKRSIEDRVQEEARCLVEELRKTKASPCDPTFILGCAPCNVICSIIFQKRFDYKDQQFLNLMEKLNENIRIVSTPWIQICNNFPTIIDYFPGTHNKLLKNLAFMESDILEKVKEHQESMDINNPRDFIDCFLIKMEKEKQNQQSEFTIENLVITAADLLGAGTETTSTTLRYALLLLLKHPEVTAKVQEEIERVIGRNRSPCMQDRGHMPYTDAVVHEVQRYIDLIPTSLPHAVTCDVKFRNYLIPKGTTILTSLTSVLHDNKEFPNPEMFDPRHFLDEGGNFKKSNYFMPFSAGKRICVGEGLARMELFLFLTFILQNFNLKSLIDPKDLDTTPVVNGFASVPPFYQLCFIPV

O=C(O)[C@@H]1C[C@H]2C[C@@H](CP(=O)(O)O)CC[C@H]2CN1
-11.2%: max response [3, 21]
-9.16%: max response [3, 20]
inactive: Potency [1] > 46 µM | Potency [2] > 46 µM | activity change, negative = inhibition ([3]; at 57.5 µM (top of the series)) -1.59% | Potency [4] | Potency [5] | Potency [6] | Potency [7]

CC[C@]1(C2=NCCN2)Cc2ccccc2O1
inactive: outcome [8] | Potency [9] | activity change, negative = inhibition ([10]; at 38 µM (top of the series)) -18.1% | outcome [11] | Potency [12] | outcome [13] | outcome [14] | outcome [15] | outcome [16] | outcome [17] | outcome [18] | activity change, negative = inhibition ([3]; at 57.5 µM (top of the series)) 2.09% | Potency [5] | Potency [6] | Potency [7]
7.07%: max response [3, 21]
4.62%: max response [3, 20]

c1cncc(C2=NCCC2)c1
-18.1%: max response [3, 20] | max response [3, 21]
inactive: outcome [8] | activity change, negative = inhibition ([10]; at 17.2 µM (top of the series)) -0.876% | Potency [1] > 20.6 µM | Potency [2] > 20.6 µM | outcome [11] | Potency [12] | activity change, negative = inhibition ([3]; at 25.7 µM (top of the series)) -0.221% | Potency [4] | Potency [6] | Potency [7]

N[C@@H](CCCCP(=O)(O)O)C(=O)O
-29%: max response [3, 21]
inactive: Potency [1] > 46 µM | outcome [11] | activity change, negative = inhibition ([3]; at 57.5 µM (top of the series)) 0.372% | Potency [4] | Potency [5] | Potency [6] | Potency [7]
-29.3%: max response [3, 20]

CNCCc1cnc[nH]1
-7.35%: max response [3, 20]
-3.08%: max response [3, 21]
inactive: Potency [9] | Potency [1] > 46 µM | Potency [2] > 46 µM | activity change, negative = inhibition ([3]; at 57.5 µM (top of the series)) 4.08% | Potency [4] | Potency [5] | Potency [6] | Potency [7]

N[C@@]1(C(=O)O)CC[C@H](C(=O)O)C1
-7.89% and 39.1% and -2.3%: max response [3, 21]
inactive: Potency [9] | Potency [1] > 46 µM | outcome [11] | Potency [19] | outcome [13] | outcome [14] | outcome [15] | outcome [16] | outcome [17] | outcome [18] | activity change, negative = inhibition ([3]; at 57.5 µM (top of the series)) 1.47% and 9.82% and 2.9% | Potency [4] | Potency [5] | Potency [6] | Potency [7]
-9.77% and 22.3% and -1.79%: max response [3, 20]

C=C(C)CN1CC[C@@]23c4c5ccc(O)c4O[C@H]2c2[nH]c4ccccc4c2C[C@]3(O)[C@@H]1C5
inactive: Potency [9] | Potency [1] > 46 µM | Potency [2] > 46 µM | Potency [12] | Potency [5] | Potency [6] | Potency [7]

Cc1o[nH]c(=O)c1C[C@@H](N)C(=O)O
-0.22%: max response [3, 20]
inactive: Potency [9] | Potency [1] > 46 µM | Potency [2] > 46 µM | outcome [11] | activity change, negative = inhibition ([3]; at 57.5 µM (top of the series)) -2.31% | Potency [5] | Potency [6] | Potency [7]
0.175%: max response [3, 21]
